The structures appear in SMILES notation. Among all 360,000 compounds or so, about 2,400 (0.67%) were called active. This is one part of a sample in which actives are shown more often than they occur. No stated cut-off is given here; in the data, active means enhancement above about 30%; inactive means the rest.

The target of the test is Thyrotropin-releasing hormone receptor (Homo sapiens) (UniProt P34981). As to the kind of experiment: qHTS for Small Molecule Agonists and Allosteric Enhancers of Human TRH Receptor: Primary Screen for Enhancers. Further: 0% is about no effect. Conditions: TRHR cells, fluo-8 calcium fluorescence, EC20 TRH enhancement; at 2 µM; active compounds read high. An outline of the steps: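 Enhancer read-out: after compound pinning and an initial kinetic agonist-mode read, an EC20 of TRH (10 nM final) was injected and fluo-8 calcium signal (Ex 480/Em 530) followed at 1 s/cycle for 100 cycles in TRHR-expressing cells.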
Thyrotropin-releasing hormone receptor (Homo sapiens), sequence (P34981 whole entry, looked up): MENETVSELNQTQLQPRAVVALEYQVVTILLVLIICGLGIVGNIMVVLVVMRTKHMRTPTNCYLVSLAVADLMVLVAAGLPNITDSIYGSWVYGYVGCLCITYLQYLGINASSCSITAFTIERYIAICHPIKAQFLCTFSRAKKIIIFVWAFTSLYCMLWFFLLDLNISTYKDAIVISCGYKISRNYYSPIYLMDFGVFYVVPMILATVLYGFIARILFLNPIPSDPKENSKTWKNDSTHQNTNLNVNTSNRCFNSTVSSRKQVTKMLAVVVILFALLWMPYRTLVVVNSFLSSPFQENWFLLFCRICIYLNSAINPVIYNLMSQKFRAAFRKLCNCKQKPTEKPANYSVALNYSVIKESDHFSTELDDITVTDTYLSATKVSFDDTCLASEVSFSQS
(qHTS replaces the single test concentration by a dilution series.)
Consider `CCOC(=O)CSc1nc(N2CCOCC2)c2c(c1C#N)CC(C(C)C)OC2` (configuration not stated), for which the enhancement is -9.38% (inactive). Regarding `CCOC(=O)CSc1nccc(N(C)C)c1C#N`, the enhancement is 36.1% (active). The figure for `Cc1ccc(S(=O)(=O)N2CCN(C(=O)c3cccs3)CC2)cc1` is 0.403% (inactive). To `COc1ccc(OC)c(NC(=O)Cn2c(=O)n(Cc3ccccc3)c(=O)c3ccccc32)c1` belongs -7.19% (inactive); to `Cc1nc(CN(C)C(=O)CC2C(=O)NCCN2Cc2ccc(F)cc2)cs1` (configuration not stated), 20.6% (inactive). Take `COC(=O)c1ccccc1NC(=O)c1ccc(C#N)cc1`: the enhancement is 6.65% (inactive).

Take `COc1ccc(C2(C)ON(c3ccccc3C(F)(F)F)C2=O)cc1` (configuration not stated): the enhancement was 35% (active). To `CCCCn1c(=N)c(S(=O)(=O)c2ccccc2)cc2c(=O)n3cccc(C)c3nc21` belongs 1.28% (inactive); to `O=[S+]([O-])(c1ccc(OC(F)(F)F)cc1)N1CCN([S+](=O)([O-])c2ccc3c(c2)OCCO3)CC1`, -5.08% (inactive); to `O=C1C(F)N([S+](=O)([O-])c2ccc3c(c2)OCCO3)CCN1[S+](=O)([O-])c1c(F)cccc1F` (configuration not stated), 3.19% (inactive). To `Cc1ccc(-c2cc(C(F)(F)F)c(C#N)c(SCC(=O)Nc3ccccc3)n2)cc1` belongs 7.58% (inactive); to `CCc1ccc(-n2nc(C)c3c(C)cc(=O)n(CC(=O)Nc4ccc(F)cc4C)c32)cc1`, 6.58% (inactive); to `CCCCn1c(N)c(N(CC)C(=O)c2ccc(N(C)S(=O)(=O)c3ccc(C)cc3)cc2)c(=O)[nH]c1=O`, 37.2% (active). Turning to `CC1COc2ccccc2N1C(=O)c1cccnc1Cl` (configuration not stated), the enhancement is 30.7% (active).

For the compound `Cc1nn(-c2nc(-c3ccccc3)cc(C(F)(F)F)n2)c(C)c1Cl`, the enhancement was -7.42% (inactive). To `Cc1ccc(-c2nc(SCc3ccc(Br)cc3)n3[nH]c(=O)cc3n2)cc1` belongs -0.363% (inactive); to `O=C(NCc1cccs1)c1ccc(Br)o1`, -3.47% (inactive); to `CN(CC(=O)Nc1ccccc1C(F)(F)F)C(=O)Cc1ccccc1F`, 1.5% (inactive).

For the compound `CCCN(CCC)CCNC(=O)c1ccc2c(c1)NC(=O)C(CS(=O)(=O)Cc1cccc(Br)c1)N2` (configuration not stated), the enhancement was 5.05% (inactive). To `CCOc1ncccc1C(=O)OCC(=O)N1c2ccccc2CC1C` (configuration not stated) belongs 156% (active); to `COc1ccccc1N1CCN(C(=O)C2Cc3ccccc3CN2C(=O)c2ccco2)CC1` (configuration not stated), 6.6% (inactive). Consider `Cc1ccc(C(=O)Nc2ccc(OCc3cc(=O)n4c(C)csc4n3)cc2)cc1`, for which the enhancement was 44.4% (active). To `CCOC(=O)c1ccc(N2C(=O)c3[nH]nc(-c4ccccc4)c3C2c2ccc(C(C)C)cc2)cc1` (configuration not stated) belongs 7.37% (inactive). The figure for `Cc1oc2ccc(O)c(CN3CCOCC3)c2c1C(=O)Nc1cccc(Cl)c1C` is -0.894% (inactive); for `Cc1ccn2c(Nc3ccc4c(c3)OCCO4)c(-c3ccc(C)s3)nc2c1` it is -3.6% (inactive); for `Cc1cc(C)c2oc(C(=O)Nc3ccc(S(=O)(=O)N(C)c4ccccc4)cc3)cc(=O)c2c1` it is 0.252% (inactive).

In the case of `O=C(c1ccc2ccccc2n1)N1CCN(c2ccccc2Cl)CC1`, the enhancement is 2.59% (inactive).

(Values after PubChem BioAssay AID493056 (National Center for Advancing Translational Sciences (NCATS), 2011).)
